# DT40 TDP1 CPT = growth inhibition of DT40 Tdp1-/-;hTDP1 cells with camptothecin (screen for TDP1 inhibitors). Potency, µM (doses to about 46.2 µM), for inactives: top-dose activity change, negative = growth inhibition, actives largely listed as inhibitors. 420,000 tested, 12% active. chicken DT40 Tdp1-/-;hTDP1 cells + 20 nM CPT, ATP luminescence, 48 h; further: nearly all actives have a fitted effect of over 55% in size
#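 Chicken DT40 Tdp1-/- cells stably complemented with human TDP1 were seeded at 400 cells/well in medium containing 20 nM camptothecin, exposed to pin-transferred compounds, and grown at 37 °C for at least 48 hr. Viability was read as ATP luminescence.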
# Gal4-VP16 FLuc = counter-screen for ROR gamma inhibitors: Gal4-VP16 reporter; Drosophila S2 Gal4-VP16 UAS-luciferase, luminescence, 20 h; Potency, µM (doses to about 53.6 µM), without a hit: top-dose activity, negative = inhibition, hits mostly inhibitors; 310,000 tested, 3.5% active;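 further: Gal4-VP16 expression switched on by copper sulfate through the metallothionein promoter; nearly all actives have a fitted effect of over 50% in size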
# RORgamma inh = blocks mouse ROR gamma transcriptional activity; Drosophila S2 Gal4-RORgamma UAS-luciferase reporter, 20 h; Potency, µM (top dose mostly 53.6 µM), without a hit: at the top dose activity change, negative = inhibition, hits mostly inhibitors; 310,000 tested, 5.4% active; AID 2551; further: nearly all actives have a fitted effect of over 60% in size
# Target sequence (P51450 whole entry, looked up, the tested form may be a part): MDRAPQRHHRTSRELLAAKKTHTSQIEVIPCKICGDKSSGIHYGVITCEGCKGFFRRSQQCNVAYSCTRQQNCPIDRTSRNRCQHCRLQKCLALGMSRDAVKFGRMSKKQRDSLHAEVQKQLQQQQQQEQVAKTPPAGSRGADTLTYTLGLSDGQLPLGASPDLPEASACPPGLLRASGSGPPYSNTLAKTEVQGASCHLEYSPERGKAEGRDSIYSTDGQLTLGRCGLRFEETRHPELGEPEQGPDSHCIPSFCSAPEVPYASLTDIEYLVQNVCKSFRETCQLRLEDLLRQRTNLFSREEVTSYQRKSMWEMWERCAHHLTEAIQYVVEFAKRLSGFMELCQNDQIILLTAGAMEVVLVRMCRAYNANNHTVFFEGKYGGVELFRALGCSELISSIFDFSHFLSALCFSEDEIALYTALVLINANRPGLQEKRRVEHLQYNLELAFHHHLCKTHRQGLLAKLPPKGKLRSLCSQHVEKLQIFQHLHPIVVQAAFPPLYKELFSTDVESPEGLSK
#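 In this cell-based reporter format, copper sulfate (700 uM final) drives Gal4–ROR gamma fusion expression from a metallothionein promoter in Drosophila Schneider cells; compounds preincubated 1 hr, reporter read after 20 hr at ambient temperature.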
# TDP1 inh = inhibitors of human tyrosyl-DNA phosphodiesterase TDP1; Potency, µM (doses to about 130 µM), without a hit: top-dose activity change, negative = inhibition, most hits filed as inhibitors; 350,000 tested, 0.28% active; recombinant TDP1, AlphaScreen DNA substrate cleavage; Q9NUW8; further: nearly all actives have a fitted effect of over 40% in size
#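 Signal: AlphaScreen proximity between streptavidin donor and anti-FITC acceptor beads on intact substrate. Reaction: Tdp1 1 nM, substrate 15 nM final, 5 min RT after 15 min compound preincubation.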
# DT40 TDP1 no CPT = qHTS for Inhibitors of human tyrosyl-DNA phosphodiesterase 1 (TDP1): qHTS in cells in absence of CPT; DT40 Tdp1-/- hTDP1 cells, no CPT, ATP luminescence, 48 h; Potency, µM (doses to about 46.2 µM), without a hit: at the highest dose activity change, negative = growth inhibition, actives largely listed as inhibitors; 420,000 tested, 15% active; further: nearly all actives have a fitted effect of over 55% in size
#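 Luminescent ATP content (CellTiter-Glo) served as the growth readout. Knockout chicken DT40 cells expressing human TDP1 were exposed to compounds without camptothecin for a minimum 48 hr at 37 °C.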
# * = called active by the depositor; ? = inconclusive; / = no result shown; [ ] = remark or other dose. Compounds with a hit are over-represented: about 19% of the library has one in this group of screens. The call rests on the fitted dose curve; in most records, active means well fitted curve in the direction sought with a large enough effect; inconclusive means small, poorly fitted or top-dose-only effect, or another doubt; inactive means no such curve, though single readings can be large; an effect the other way counts as inactive or inconclusive. On the % scale 0 is the no-effect control and ±100 the full control effect; potency means the concentration at half of the fitted maximal effect.
SMILES,DT40 TDP1 CPT,Gal4-VP16 FLuc,RORgamma inh,TDP1 inh,DT40 TDP1 no CPT
COc1ccccc1C(=O)NCC(c1ccco1)N1CCc2ccccc21 (stereo not given),14.6µM*,/,/,3.1%[0.505 µM],23.1µM*
CC(C)Oc1ccc(F)cc1-c1cc(C(=O)NCc2cc(C(F)(F)F)cc(C(F)(F)F)c2)[nH]n1,18.4µM*,/,/,/,20.6µM*
CC(=O)Nc1cc(-c2cccc(C(=O)NCCO)c2)cn2c(-c3ccc(F)cc3)cnc12,14.6µM*,/,/,/,20.6µM*
COc1ccccc1-c1nc2cc(Cl)ccc2c(=O)n1O,-12.4%,2.51µM*,?,/,-2.0%
COc1ccc(/C=C/C(=O)c2c(O)ccc3c(C)cc(=O)oc23)cc1,?,?,-38.1%,2.8%,?
CCN(CC)C(=O)CSc1nc2cc3c(cc2c(=O)n1Cc1ccc(OC)cc1)OCO3,23.1µM*,6.7%,31.1%,-2.5%,18.4µM*
Cc1cc(N2CCN(C)CC2)nc2ccc(NC(=O)Nc3ccc(F)cc3F)cc12,?,/,/,3.2%,-75.3%
CCCCOc1ccccc1NC(=O)CC1Nc2ccccc2NC1=O (stereo not given),?,?,10µM*,3.1%,?
COc1ccccc1C(O)c1ncc(-c2cccc(C(F)(F)F)c2)[nH]1 (stereo not given),-8.5%,/,/,/,?
COc1ccccc1-c1nc2n(n1)C(c1ccccc1Cl)C(C(=O)Nc1cccnc1)=C(C)N2 (stereo not given),?,/,/,/,20.6µM*
Cc1cc(-c2ccc(S(=O)(=O)Nc3cccc(Cl)c3C)cc2)on1,6.51µM*,/,/,8.5%,6.51µM*
COc1c(OC(C)=O)ccc(/C=C/c2ccc3cccc(OC)c3n2)c1[N+](=O)[O-],25.9µM*,-16.7%,?,5.3%,18.4µM*
CCn1cc(C(=O)O)c(=O)c2cnc(N3CCN(C(=S)Nc4ccccc4)CC3)nc21,?,-6.6%,3.7%,3.9%,?
Cc1ccc(N2CCN(C(=O)c3cnc(N4CCCCC4)c4ccccc34)CC2)c(C)c1,?,/,/,2.2%,?
COc1ccc(S(=O)(=O)N2CCCCCC2)cc1C(=O)N(C)Cc1ccco1,25.9µM*,/,/,/,18.4µM*
CCC(C)Sc1ccc(-c2nc3ccc(C)cn3c2NCc2ccccc2)cc1 (stereo not given),23.1µM*,/,/,4.7%,16.4µM*
COc1ccc(-c2noc(N3CCN(c4cccc(Cl)c4)CC3)n2)cc1OC,?,/,/,-11.2%,8.2µM*
COc1cc(OC)nc(Oc2ccccc2C(=O)Oc2ccc(C)cc2)n1,-12.4%,-2.2%,-13.5%,-1.1%,-9.9%
Cc1ccc(/C=C2\SC(=S)N(CCC(=O)N3CCCCC3)C2=O)cc1,?,-2.4%,-0.2%,/,20.6µM*
COc1ccc(/C=C/c2c(-c3ccc(OC)cc3)oc(=O)c3cc(OC)c(OC)cc23)cc1,?,/,/,2.9%,?
CCOc1ccc(NC(=O)N(C(C)C)C2CCN(C(C)=O)CC2)cc1,3.3%,/,/,5.2%,-7.4%
CCN1CCN(CCn2c(=S)[nH]c3ccccc3c2=O)CC1,-0.4%,-1.5%,-14.2%,2.0%,4.4%
COc1ccc(OCCOC(=O)CCS(=O)(=O)c2ccc(C)cc2)cc1,2.6%,/,/,/,-1.8%
COc1ccc(Nc2nnc(SCC(=O)N(CC(C)C)C3CCS(=O)(=O)C3)s2)cc1 (stereo not given),?,/,/,/,18.4µM*
COc1ccccc1/C=C/C=N/n1c(-c2ccco2)n[nH]c1=S,7.8%,2.1%,0.631µM*,1.2%,-8.6%
SMILES,DT40 TDP1 CPT,Gal4-VP16 FLuc,RORgamma inh,TDP1 inh,DT40 TDP1 no CPT
O=C(Nc1ccc(F)c(F)c1)c1oc2ccccc2c1NC(=O)C1CCCO1 (stereo not given),?,?,28.3%,2.4%,5.17µM*
Nc1nc2c(ncn2[C@@H]2O[C@H](CNCc3ccc4ncccc4c3)[C@@H](O)[C@H]2O)c(=O)[nH]1,5.7%,/,/,/,-3.4%
CCn1c(CN2CCN(CCO)CC2)nc2ccccc21,0.1%,-8.3%,-10.3%,6.0%,17.3%
CC1(C)O[C@@H]2[C@H](O1)[C@@H](CO)O[C@H]2n1cnc2c(=O)[nH]cnc21,29.1µM*,/,/,1.3%,-5.4%
CCn1c(C(=O)N2CCC(C(=O)NCCc3ccccc3)CC2)cc2sccc21,?,/,/,-4.9%,25.9µM*
CCC1(C)NC(=O)N(/N=C/c2ccc(C)s2)C1=O (stereo not given),4.6%,-12.3%,16.1%,/,4.5%
O=C(CSc1nnc(-c2ccc(C(F)(F)F)cn2)o1)Nc1cccc(Cl)c1,17.2%,-8.0%,-32.9%,/,-11.3%
NC(=O)c1ccccc1NC(=O)Nc1cccc2ccccc12,1.64µM*,?,13.4%,-5.3%,4.61µM*
COc1cc(OC)cc(C(=O)NCC(=O)NCCN2C(=O)S/C(=C\c3ccccc3Cl)C2=O)c1,?,/,/,4.4%,?
Cc1ccc(NC(=O)c2nc(S(C)(=O)=O)ncc2N(Cc2ccco2)Cc2ccccc2F)c(C)c1,11.6µM*,/,/,5.7%,9.2µM*
COc1ccc(-c2csc(Nc3ccc(S(=O)(=O)Nc4cc(C)on4)cc3)n2)cc1,0.9%,6.2%,13.5%,8.1%,-1.5%
COc1cc(/C=C(\C#N)c2nc3c(s2)CCCC3)ccc1O,/,?,8.91µM*,6.8%,/
Cc1cc(C)c([N+](=O)[O-])cc1-c1ccc(/C=N/c2c(-c3ccco3)nc3ccccn23)o1,14.6µM*,-0.3%,-12.9%,5.2%,14.6µM*
Cn1[nH]c(CSc2ccc(Cl)cc2)cc1=O,1.0%,-17.6%,-31.9%,11.8%,-19.7%
Cc1ccc(Cn2nc(C)c(NC(=O)CSc3nc4c(c(C(F)(F)F)n3)CCc3ccccc3-4)c2C)cc1,?,9.8%,-5.9%,0.0%,?
CN(c1ccccc1)S(=O)(=O)c1cccc(C(=O)NCC(c2cccs2)N2CCOCC2)c1 (stereo not given),?,/,/,/,16.4µM*
O=C(Nc1ccc(Cl)cc1)NN1CCCCCC1,2.6%,/,/,/,-17.9%
CC(C)(C)c1csc(N/N=C/c2cccnc2)n1,20.6%,22.6%,-10.2%,10.1%,0.7%
COc1cccc(OC)c1C(=O)Nc1ccccc1C(=O)N1CCOCC1,-0.5%,6.0%,25.7%,1.1%,12.0%
CC1(C)Oc2ccc3ccc(=O)oc3c2/C(=C/Nc2cccc(O)c2)C1=O,?,?,-20.4%,8.6%,20.6µM*
CCN(CC1CCCN(CCc2cccc(F)c2)C1)C(=O)c1cc2ccccc2o1 (stereo not given),25.9µM*,5.6%,21.2%,3.9%,18.4µM*
